Only some compounds are listed: those with a hit (about 21% of all), similar ones and a draw of the others.
Pf growth 48h – inhibits P. falciparum growth in the first generation, 48 h; P. falciparum luciferase growth in erythrocytes, 48 h; Potency, µM (top dose mostly 28.7 µM), inactives show at the highest dose activity change, negative = inhibition, usual class: inhibitors; 5.9% of 310,000 active; AID 504832; further: potency means the concentration at half of the fitted maximal effect; on the % scale 0 is the no-effect control and ±100 the full control effect
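Compounds are pin-transferred into medium, infected erythrocytes (2% hematocrit, 0.1% parasitemia final) are added, and plates sit one parasite generation at 37 C in 5% CO2. Detection reagent is then added and luminescence measured.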
HCV inhibitor – HCV inhibition | Potency, µM (titrated, usually from 41.8 µM), for the others: top-dose activity change, negative = inhibition, hits mostly inhibitors | Huh7.5.1 HCVcc-Cre infection, luciferase reporter, 44 h | 3.4% of 340,000 active; further: potency means the concentration at half of the fitted maximal effect; on the % scale 0 is the no-effect control and ±100 the full control effect
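Infectious HCV cell culture screen: compound-treated cells (1,000/well, pre-plated 4 h) are infected with HCVcc-Cre at roughly 0.5 moi and grown 44 h. Infection is quantified by luciferase signal after 15 min substrate incubation at room temperature.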
Pf growth 96h – inhibits malaria parasite growth, 96 h | P. falciparum luciferase reporter growth, 96 h | Potency, µM (highest dose often 28.7 µM), without a hit: at the top dose activity change, negative = inhibition, actives largely listed as inhibitors | 6.9% of 320,000 active; further: potency means the concentration at half of the fitted maximal effect; on the % scale 0 is the no-effect control and ±100 the full control effect
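96 h incubation, 37 C, 5% CO2, of luciferase-reporter P. falciparum-infected RBCs (2% hematocrit, 0.05% parasitemia final) with test compounds; endpoint luminescence.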
HCMV inh – blocks human cytomegalovirus replication; HFF cells, HCMV-luciferase reporter, 72 h; stronger effect = lower value; activity change, negative = inhibition, % at 57.5 µM; 4.5% of 410,000 active; in the data active means activity change below about -60%; inconclusive means no clear call, values can overlap the other calls; inactive means above about -39%; further: on the % scale 0 is the no-effect control and ±100 the full control effect
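Luciferase read-out from HCMV-luciferase-infected HFFs (MOI 1 PFU/cell) 72 h post infection at 37C; compounds added after 16 h cell attachment; activity normalized between buffer-only basal and Salinomycin (10uM) inhibitor controls.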
Shiga inhibitor – inhibitors of Shiga toxin in Vero cells | 9.2% of 290,000 active | Vero cells, Shiga toxin protein synthesis inhibition reporter | inhibition, % at 38.7 µM; in the data active means inhibition mostly above about 28%, no sharp cut-off; inactive means mostly below about 43%; further: 0% is about no effect
Cycloheximide cs – counter-screen for Shiga toxin inhibitors: cycloheximide protein synthesis inhibition; cell reporter, cycloheximide protein synthesis inhibition counterscreen; max response, %; 12% of 300,000 active; in the data active means max response mostly above about 13%, no sharp cut-off; inactive means mostly below about 14%; further: read at 38.3 µM for the half of the compounds with a filed dose; 0% is about no effect
An asterisk follows results filed as active; ? = inconclusive; . = not tested or not shown; + = active, no number. Unless noted, the call rests on the fitted dose curve; in most records, active means well fitted inhibition curve with a large enough effect; inconclusive means small, poorly fitted or top-dose-only effect, or another doubt; inactive means no such curve, though single readings can be large or run the other way.

SMILES	Pf growth 48h	HCV inhibitor	Pf growth 96h	HCMV inh	Shiga inhibitor	Cycloheximide cs
COc1cc(C(=O)Oc2cccc(Nc3ncnc4ccccc34)c2)cc(OC)c1OC	?	25µM*	0%	-70*	16	8
CN1CCc2c(sc3nc(SCC(=O)NCc4ccco4)n(-c4ccccc4)c(=O)c23)C1	9.3µM*	?	0.93µM*	-8	48*	39*
CCCc1oc2ccc(NS(=O)(=O)c3ccc(OCC)cc3)cc2c1C(=O)OCC	.	.	.	-65*	.	.
O=C(CSc1nc2cc(Cl)ccc2s1)NCC1CCCO1 (stereo unspecified)	.	1%	.	-17	.	.
CCC(SC1=NCCS1)C(=O)Nc1ccc(S(N)(=O)=O)cc1 (stereo unspecified)	-12%	18%	-6%	9	2	-3
O=C(COC(=O)c1c2c(nc3ccccc13)/C(=C\c1cccs1)CCC2)Nc1ccccc1	?	?	?	-20	10	0
Cc1cc(C)n(C(=O)CNC(=O)c2cccc(F)c2)n1	10%	16%	29%	34	3	-3
COc1ccc(C(NC(=O)N2CC(C)OC(C)C2)C(Cl)(Cl)Cl)cc1F (stereo unspecified)	13µM*	?	3.3µM*	-29	2	-2
S=C(Nc1ccc2nsnc2c1)N1CCCCCC1	?	-14%	25%	-37	35	-6
O=C(C1CCCCC1)N1CCN(c2nc(-c3ccc(F)cc3)cs2)CC1	-1%	?	4%	-60*	2	16
CCC(C)Oc1cccc(C(=O)Nc2ccccc2N2CCOCC2)c1 (stereo unspecified)	10µM*	7.1µM*	2%	-27	13	2
Cc1ccc(NC(=O)Nc2nc3ccccc3s2)cc1NC(=O)Nc1nc2ccccc2s1	2.1µM*	14µM*	2.6µM*	-74*	76	16
Cc1ccc(C2(c3noc(CN4CCOCC4)n3)CCCC2)cc1	9%	20%	?	-22	6	-2
CCN(CC)C(=O)[C@H]1C[C@H](CC(=O)NCc2ccco2)C(=O)N2CCc3c([nH]c4cc(CCC(=O)N(C)C)ccc34)[C@]12C	.	-9%	.	18	.	.
O=C(CNc1cccc(S(=O)(=O)N2CCCC2)c1)Nc1cccc(F)c1	3.7µM*	-7%	10µM*	-6	.	.
O=C(Cc1noc2ccccc12)Nc1ccc2ccccc2c1	?	4%	48%	-2	69*	32*
COc1ccc(NC(=O)CN(C)C(=O)CCSc2ccc(C)cc2)cc1	?	-1%	?	-8	.	.
CCc1noc(C)c1C(=O)N1CCN(S(=O)(=O)c2c(C)cc(C)cc2C)CC1	?	9%	?	?	.	.
CC(C)(Oc1ccc(Cl)cc1)C(=O)Nc1nnc2n1CCS2	.	.	.	-15	.	.
Cc1ccccc1-c1nc(-c2ccc(NC(=O)c3ccc(Br)o3)cc2)no1	102%	?	?	-4	57*	27*
COc1cccc(/C=C2\SC(=S)N(NS(=O)(=O)c3ccccc3)C2=O)c1OC	18%	17%	34%	17	42	7
Cc1ccsc1/C=N/Nc1ncc(Cl)cc1Cl	.	13µM*	-101%	?	119*	32*
CCN(c1ccccc1)c1nnc(NC(=O)Nc2ccc(Br)cc2F)s1	.	.	.	3	.	.
Cc1c(NC(=O)C(C)OC(=O)c2ccc(NC(=O)CC#N)cc2)c(=O)n(-c2ccccc2)n1C (stereo unspecified)	?	1%	10%	-7	.	.
Cc1ccc(NS(=O)(=O)c2cccc(C(=O)NNC(=O)c3ccco3)c2)c(C)c1	8%	7%	7%	-21	.	.
SMILES	Pf growth 48h	HCV inhibitor	Pf growth 96h	HCMV inh	Shiga inhibitor	Cycloheximide cs
O=C(C1CCCN(Cc2ccc([N+](=O)[O-])cc2)C1)N1CCCCC1 (stereo unspecified)	7%	-22%	-14%	-18	-3	-4
CCc1noc(C)c1C(=O)NNC(=O)c1ccccc1Cl	21%	14%	5%	27	.	.
CCNC(=S)Nc1ccc(Cl)cc1	1%	5%	-16%	-40	12	-1
CCOc1ccc(NC(=O)CN2CCCC2c2cccs2)cc1S(=O)(=O)N1CCCC1 (stereo unspecified)	12µM*	11µM*	15µM*	-92*	.	.
Cc1nc(NCCCn2ccnc2)c2oc3ccccc3c2n1	?	?	?	-22	33	16*
CC1CCCC(NC(=O)COC(=O)c2ccc(N(C)C)cc2)C1C (stereo unspecified)	11%	2.8µM*	.	4	-17	-1
COc1ccc(NC(=O)c2c(NC(=O)c3ccc(Br)cc3)sc3c2CCCC3)cc1	.	.	.	-63*	.	.
CCCCN1C(=O)C(=O)NC[C@H]1Cc1cccc2ccccc12	.	.	.	-5	.	.
O=C(/C=C/c1c[nH]c2ccccc12)c1ccccc1	370%	?	331%	116	115*	69*
CCOc1ccccc1CNC(=O)C1CCN(c2nn3cc(-c4ccc(F)cc4)nc3s2)CC1	.	.	.	+	.	.
COc1ccc(NC(=O)CCC(=O)N(Cc2ccc(OC)c(OC)c2)c2nccs2)c(OC)c1	7%	-7%	2.9µM*	-18	-16	-2
CCOC(=O)C1(Cc2ccccc2Cl)CCN(Cc2csc(C(C)=O)c2)CC1	?	13µM*	?	-8	-7	-2
Cn1c(OCc2cccnc2)nc2c1c(=O)n(Cc1ccc(Cl)cc1)c(=O)n2C	.	11µM*	.	?	.	.
O=C(N/N=C/c1ccc(Cl)s1)C(O)c1ccccc1 (stereo unspecified)	15%	-3%	?	-13	16	7
COc1ccccc1NC(=O)c1ccc2oc(=O)c(S(=O)(=O)c3ccccc3)cc2c1	.	.	.	15	.	.
CC(c1nnnn1C1CCCCC1)N(Cc1ccccc1)Cc1cccnc1 (stereo unspecified)	10µM*	-1%	11%	-38	-9	-3
COc1ccc(OC)c(CCNC(=O)c2cccc(NC(=O)C3=C(C)OCCS3)c2)c1	?	11µM*	23%	-13	-13	-11
N#Cc1nc(-c2cccs2)oc1NCc1ccc(Cl)cc1	?	10µM*	1%	-33	9	10
COc1cccc(CN2C(=O)c3ccccc3C2C(=O)NCCc2ccccc2)c1 (stereo unspecified)	.	.	.	18	.	.
CC1CCCN(c2c([N+](=O)[O-])cc(C(=O)O)cc2[N+](=O)[O-])C1 (stereo unspecified)	34%	-2%	?	-101*	19	7
COc1cccc(/C=C/C(=O)OCC(=O)Nc2cccc(S(=O)(=O)N3CCCCC3)c2)c1OC	14%	2%	16%	33	61*	13
CC1CCN(C(=O)c2ccc(Br)c(S(=O)(=O)N3CCOCC3)c2)CC1	-9%	4%	8%	-31	-3	-1
CCOc1ccc(CNC(=O)c2sc3nc(C)cc(C)c3c2-n2cccc2)cc1	.	.	.	13	.	.
Nc1nc(CCl)nc(Nc2cccc3ccccc23)n1	?	0.56µM*	13µM*	-98*	15	8

High-throughput results from PubChem BioAssay.
